Among the data in PubChem BioAssay (NCI) are growth values, retold here.

The panel holds about 83,000 compounds, 20% with a hit somewhere; the sample as a whole holds those more often.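 Plates (96-well) were seeded with cells, treated with compound at one concentration, and incubated for 48 hours before percent growth was determined.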 Unmarked numbers belong to inactive results. Activity calls are given as the source filed them. Rule for the calls: active = growth percent below 10; inactive = the rest.

Common to all, as to test: NCI-60 one-dose screen, 48 h (100 = growth as untreated, 0 = no growth, -100 = all killed)
What all share (conditions): 10 µM unless noted

Experiment [1] deals with T-47D breast.
Experiment [2] deals with BT-549 breast.
Experiment [3] relates to MDA-MB-435 melanoma.
For experiment [4], the system named is SW-620 colon.
For experiment [5], the system named is MCF7 breast.
The subject of experiment [6] is HCT-116 colon.
Experiment [7] relates to HCC-2998 colon.
Experiment [8] relates to KM12 colon.

As for `COc1cc(C(=O)c2cc(C(C)=O)c3ccc(C)cn23)cc(OC)c1OC`, the growth in experiment [1] was 37.9%; in experiment [2], 53.1%; in experiment [3], -12.7% (active); in experiment [4], 32.4%; in experiment [5], 14.8%; in experiment [6] it was 18.4%. Besides, the growth in experiment [7] is 61.6%; in experiment [8], 28.6%.

With `CCCCc1nc2c(N)nc3ccccc3c2n1Cc1cccc(CN)c1`, the growth was 74% in experiment [1]; 28.1% in experiment [2]; 4.8% (active) in experiment [3]; 52.6% in experiment [4]; 24.8% in experiment [5]; 23% in experiment [6]. The growth in experiment [7] was 59.7%; in experiment [8], 49.9%.

Consider `NS(=O)(=O)c1ccc(Nc2nc(N/N=C/c3ccc4c(c3)OCO4)nc(Nc3ccccc3)n2)cc1`, for which the growth in experiment [1] is 54.7%; in experiment [2], 76.7%; in experiment [3] it was 59.2%; in experiment [4] it was 49.8%; in experiment [5], 18.7%; in experiment [6], 36.7%. Moreover, the results for the growth in experiment [7] and in experiment [8] were 23.2% and 70.4%, respectively.

As to `Cn1c(SCC(=O)c2ccco2)nc2ccccc2c1=O`, the growth in experiment [1] was 55.3%; in experiment [2], 96.5%; in experiment [3], 105%; in experiment [4], 111%; in experiment [5], 18.3%; in experiment [6], 102%. Further, the growth was 112% in experiment [7] and 86.3% in experiment [8].

As to `CN(C)CCNc1ccc2ncc(C#Cc3cncc(C(=O)Nc4ccc(CN5CCN(C)CC5)c(C(F)(F)F)c4)c3)n2n1`, the growth was 78.7% in experiment [1]; -8.5% (active) in experiment [2]; 40.5% in experiment [3]; -6.29% (active) in experiment [4]; -51.9% (active) in experiment [5]; 5.01% (active) in experiment [6]. For the same compound, the growth in experiment [7] is -25.9% (active); in experiment [8], -8.42% (active).

Turning to `CC(C)[C@H]1c2[nH]c3ccccc3c2C[C@H]2C(=O)N(CCCCCCC(=O)NO)CC(=O)N12`, the growth in experiment [1] is 62.4%; in experiment [2], 101%; in experiment [3], 74.9%; in experiment [4], 82.3%; in experiment [5], 59.5%; in experiment [6], 59.2%. Further, the results for the growth in experiment [7] and in experiment [8] were 102% and 88.8%, respectively.

Take `Cc1cc(Br)ccc1-n1cc(C#N)c(N)c1C(=O)c1ccc(Br)cc1`: the growth was 101% in experiment [1]; 89.8% in experiment [2]; 100% in experiment [3]; 117% in experiment [4]; 95.2% in experiment [5]; 88.6% in experiment [6]. Besides, the growth was 110% in experiment [7] and 107% in experiment [8].

`Cn1cc(-c2nnc(N)nc2-c2c[nH]c3ccc(Br)cc23)c2cc(Br)ccc21`: the growth in experiment [1] was 88%; in experiment [2] it was 91.1%; in experiment [3] it was 93.7%; in experiment [4], 112%; in experiment [5], 90.7%; in experiment [6], 98.8%. The figures for the growth in experiment [7] and in experiment [8] were 114% and 99.4%, respectively.

Regarding `C=C(C=O)[C@@H]1CC[C@]2(C(=O)O)CC[C@]3(C)C(CC[C@@H]4[C@@](C)(CCC#N)[C@H](C(=C)C=O)CC[C@]43C)[C@@H]12` (some centres not stated), the growth in experiment [1] was 28.1%; in experiment [2] it was 28.9%; in experiment [3] it was -9.89% (active); in experiment [4] it was 10.9%; in experiment [5] it was 14.3%; in experiment [6] it was -82.8% (active). In addition, the growth in experiment [7] was 108%; in experiment [8] it was 92%.

Take `CC1=C(C)C(=O)C(Nc2ccc3c(c2)OCCO3)=C(Br)C1=O`: the growth in experiment [1] is 80.5%; in experiment [2], 101%; in experiment [3], 102%; in experiment [4] it was 107%; in experiment [5], 78.2%; in experiment [6], 90.6%. Moreover, the growth is 102% in experiment [7] and 93.7% in experiment [8].

With `CCCCOc1ccc(S(=O)(=O)N2CCN(c3nc(C)cc(N4CCOCC4)n3)CC2)cc1`, the growth is 55.9% in experiment [1]; -6.76% (active) in experiment [2]; 6.06% (active) in experiment [3]; 28.9% in experiment [4]; 76.9% in experiment [5]; -1.17% (active) in experiment [6]. Further, the growth in experiment [7] was 33%; in experiment [8], 4.03% (active).

Consider `CN1CCN(Cc2ccc(NC(=O)c3cncc(C#Cc4cnc5ccc(OCC(F)F)nn45)c3)cc2C(F)(F)F)CC1`, for which the growth in experiment [1] is 8.64% (active); in experiment [2], -16.6% (active); in experiment [3], -92.6% (active); in experiment [4] it was -49.1% (active); in experiment [5], -66.6% (active); in experiment [6], -84.3% (active). Besides, the figures for the growth in experiment [7] and in experiment [8] were -67% (active) and -53.9% (active), respectively.

In the case of `CCc1nnc(NC(=O)c2cc(-c3ccc(Cl)cc3Cl)oc2C)s1`, the growth in experiment [1] was 61.7%; in experiment [2], 90.4%; in experiment [3] it was 90.6%; in experiment [4] it was 93.3%; in experiment [5] it was 84.9%; in experiment [6] it was 42.2%. Further, the growth is 111% in experiment [7] and 72.7% in experiment [8].

As to `O=C(CCCCCCNC(=O)C(O)(O)C(F)(F)F)Nc1ccc(Cl)cc1`, the growth in experiment [1] was 10.5%; in experiment [2] it was 45.9%; in experiment [3], 11.6%; in experiment [4], 5.2% (active); in experiment [5] it was 17.3%; in experiment [6], 3.99% (active). The growth in experiment [7] is 25.6%; in experiment [8], 20.6%.
